# From PubChem BioAssay
# Several values for one entry are separate records, joined by “and”; a condition that tells them apart may be missing. Identical values can stand only once. Records with an inconclusive call do not appear. Activity calls are given as the source filed them. Unless noted, cut-off not given; nearly all actives show AC50 up to about 30 µM.
# Experiments:
# [1] = viability loss in pontine glioma line – cell-based, SU-DIPG-XIII, MIPE4.0, CellTiter-Glo, qHTS, dose response (AID 1347061; cut-off not given, nearly all actives have AC50 up to about 37 µM;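 further: cells exposed to compound for 48 hours before readout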); conditions: CellTiter-Glo ATP luminescence
# [2] = viability loss in pontine glioma line – cell-based, JHH-DIPG-1, MIPE4.0, CellTiter-Glo, qHTS, dose response (AID 1347062; cut-off not given, nearly all actives have AC50 up to about 27 µM;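 on AC50: cells exposed to compound for two days before readout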); conditions: JHH-DIPG-1 viability, CellTiter-Glo ATP luminescence
# [3] = viability loss in pontine glioma line – cell-based, SU-DIPG-IV, MIPE4.0, CellTiter-Glo, qHTS, dose response (AID 1347063); conditions: CellTiter-Glo ATP luminescence;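 further: compound exposure lasted 48 hours before the viability readout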
# [4] = growth inhibition of DIPG cells – cell-based, MIPE4.0 library, CellTiter-Glo luminescence, qHTS (AID 1347066); conditions: SU-DIPG-VI viability, CellTiter-Glo ATP luminescence;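 further: cells exposed to compound for 48 hours before readout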
# [5] = viability loss with induced miR-34 in A549 – imaging, A549 dox-inducible miR-34, nuclei and caspase counts, primary screen (AID 1347080;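 active means compounds whose cell count with miR-34 switched on is under 0.7 times the count with it off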); conditions: A549 miR-34 inducible, Hoechst nuclei count, 48 h
# [6] = MELAS cybrid and Rieske KO viability enhancers – cell-based, MELAS cybrids, Rieske KO mouse fibroblasts, CellTiter-Glo, primary screen (AID 1508586;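 active means mean z-score across replicates of 1.96 or higher in either the MELAS or the Rieske mutant cell line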;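 further: z relative to plate mean and SD of compound and empty wells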); conditions: low glucose
# [7] = growth inhibition of DIPG cells – cell-based, MIPE5.0 library, qHTS (AID 1347068; cut-off not given, nearly all actives have IC50 up to about 30 µM); conditions: SU-DIPG-XXV viability
# [8] = stronger effect = lower value, cell number ratio, induced over uninduced
# [9] = measured here: relative caspase fold change +Dox/-Dox
# [10] = measured here: total cells with miR-34 induction, stronger effect = lower value
# [11] = measured here: total cells without miR-34 induction
# [12] = MELAS cybrid survival, CellTiter-Glo 48 h, stronger effect = higher value
# [13] = Rieske KO mouse fibroblast survival, CellTiter-Glo 72 h
compound,measurement,setting,value
O=C(Nc1cc2cc[nH]c2cn1)c1ccccc1,AC50,[1],14.8 µM (active)
same,AC50,[2],5.9 µM (active)
same,AC50,[3],3.32 µM (active)
same,AC50,[4],14.8 µM (active)
same,fold change,[5]; [8],0.982 (inactive)
same,fold change,[5]; [9],0.194
same,cell count,[5]; [10],8430
same,cell count,[5]; [11],8590
same,z-score,[6]; [12],-0.697 (inactive)
same,z-score,[6]; [13],-2.76
CC(C)(O)Cn1c(NC(=O)c2ccc(-c3cn[nH]c3)s2)nc2cc(CN3CCOCC3)ccc21,AC50,[1],2.64 µM (active)
same,AC50,[2],0.743 µM (active)
same,AC50,[3],1.48 µM (active)
same,AC50,[4],2.64 µM (active)
NC(N)=Nc1nc(CSCCC(N)=NS(N)(=O)=O)cs1,outcome,[1],inactive
same,outcome,[2],inactive
same,outcome,[3],inactive
same,outcome,[4],inactive
same,fold change,[5]; [8],0.921 (inactive) and 0.901 (inactive) and 0.846 (inactive)
same,fold change,[5]; [9],1.73 and 0.639 and 1.03
same,cell count,[5]; [10],9300 and 8340 and 7700
same,cell count,[5]; [11],10100 and 9260 and 9100
same,z-score,[6]; [12],0.605 (inactive) and -0.262 (inactive)
same,z-score,[6]; [13],-0.158 and 0.443
C=C1/C(=C/C=C2\CCCC3(C)[C@@H]([C@H](C)/C=C/C=C/C(O)(CC)CC)CC[C@@H]23)C[C@@H](O)C[C@@H]1O (stereo partly specified),AC50,[1],18.7 µM (active)
same,AC50,[2],20.9 µM (active)
same,AC50,[3],16.6 µM (active)
same,outcome,[7],inactive
Cn1c(N2CCCCS2(=O)=O)nc(C(=O)NCc2ccc(F)cc2)c(O)c1=O,outcome,[1],inactive
same,outcome,[2],inactive
same,outcome,[3],inactive
same,outcome,[4],inactive
same,fold change,[5]; [8],0.915 (inactive)
same,fold change,[5]; [9],0.973
same,cell count,[5]; [10],7350
same,cell count,[5]; [11],8040
same,z-score,[6]; [12],-0.418 (inactive)
same,z-score,[6]; [13],0.522
C/C=C1\C2C=C(C)CC1(N)c1ccc(=O)[nH]c1C2 (stereo unspecified),outcome,[1],inactive
same,outcome,[2],inactive
same,outcome,[3],inactive
same,outcome,[4],inactive
same,fold change,[5]; [8],1.01 (inactive)
same,fold change,[5]; [9],0.681
same,cell count,[5]; [10],4140
same,cell count,[5]; [11],4110
N=C1S/C(=C\c2ccc(-c3ccc4c(c3)C(=O)NC4=O)o2)C(=O)N1c1ccc(Br)cc1,outcome,[1],inactive
same,outcome,[2],inactive
same,outcome,[3],inactive
same,outcome,[4],inactive
same,outcome,[7],inactive
O=C(O)C(O)Cc1ccc(O)c(O)c1 (stereo unspecified),outcome,[1],inactive
same,outcome,[2],inactive
same,outcome,[3],inactive
same,outcome,[4],inactive
same,outcome,[7],inactive
same,fold change,[5]; [8],0.928 (inactive)
same,fold change,[5]; [9],0.6
same,cell count,[5]; [10],9530
same,cell count,[5]; [11],10300
same,z-score,[6]; [12],-0.385 (inactive)
same,z-score,[6]; [13],0.0393
CO/N=C(/C(=O)N[C@@H]1C(=O)N2C(C(=O)O)=C(Cn3ccc(=N)n3CCO)CS[C@H]12)c1csc(N)n1,outcome,[1],inactive
same,outcome,[2],inactive
same,outcome,[3],inactive
same,outcome,[4],inactive
